We go through 24 compounds from PubChem BioAssay AID652257 (The Scripps Research Institute Molecular Screening Center, 2013).

The inhibition is the drop in the measured response relative to a control, in per cent.

Among all 370,000 compounds or so, about 4,800 (1.3%) were called active. The full list was thinned out, with actives kept by preference. Unmarked numbers belong to inactive results.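 Rule for the calls: active = inhibition above about 21% made by adding two undisclosed values (limit read from the data); inactive = the rest.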

The target of the assay is Protein arginine N-methyltransferase 1 (Homo sapiens) (UniProt Q99873). Briefly: PRMT1 methyltransferase inhibitors, primary screen, biochemical, fluorescence polarization (AID 652257). The settings on record: recombinant PRMT1, activity-based probe fluorescence polarization; at 2.79 µM; hits give high values. For orientation: Fluorescence polarisation rises when a labelled molecule tumbles more slowly, as on binding a larger partner.
Protein arginine N-methyltransferase 1 (Homo sapiens), sequence (Q99873 whole entry, looked up): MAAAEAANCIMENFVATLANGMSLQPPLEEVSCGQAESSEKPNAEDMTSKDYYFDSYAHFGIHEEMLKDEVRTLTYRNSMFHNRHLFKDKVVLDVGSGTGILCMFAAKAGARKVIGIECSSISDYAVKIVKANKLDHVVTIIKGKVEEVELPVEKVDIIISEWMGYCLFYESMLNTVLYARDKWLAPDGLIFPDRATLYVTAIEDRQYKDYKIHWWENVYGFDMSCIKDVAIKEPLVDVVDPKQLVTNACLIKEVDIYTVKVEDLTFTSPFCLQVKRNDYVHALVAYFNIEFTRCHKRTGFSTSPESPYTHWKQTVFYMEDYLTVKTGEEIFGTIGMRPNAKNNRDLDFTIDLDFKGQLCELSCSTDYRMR
For `O=S(=O)(O)c1cc2onnc2c2ccccc12`, the inhibition is 40.6% (active). Consider `c1ccc(Cc2c(-c3ccco3)nc3c4ccccc4ccn23)cc1`, for which the inhibition is 26.2% (active).

Take `COc1ccccc1NC(=O)c1cc(Cl)nnc1Cl`: the inhibition was 0.83%.

With `O=C(CSc1nc2sc3c(c2c(=O)n1-c1ccccc1)CCCC3)NN=Cc1ccc(OCc2ccccc2)cc1`, the inhibition was 0.97%. The same measure for `O=C(Nc1cc(Cl)cc(Cl)c1)OCCN1CCCC12CCC(c1ccccc1)CC2` (centres undefined): -4.6%; for `C=C1C(C(C)C)N(C)C2=NC(c3ccccc3)CC(=O)N12` (centres undefined): -3.21%. Take `COc1ccc([C@H]2OC(=O)C[C@H]2C(=O)N2CCN(c3ccccc3F)CC2)cc1OC`: the inhibition was -4.27%. For `Cc1cccc(-c2nc3c(c(SCC(=O)N4CCOCC4)n2)CCCC3)c1`, the inhibition is -2.28%. `CN1CCN(C(=O)c2cnn(-c3ccccc3)c2NC(=O)c2ccc([N+](=O)[O-])cc2)CC1`: the inhibition is 4.06%.

Take `CC(=O)OCCN1CCCC12CCC(c1ccccc1)CC2` (centres undefined): the inhibition is 2.94%. Regarding `Cn1c(=O)c([N+](=O)[O-])c(Oc2ccccc2)c2ccccc21`, the inhibition was 5.71%. Take `COc1ccc(N(CC(=O)N2CCOCC2)S(=O)(=O)c2ccccc2)cc1Cl`: the inhibition is 3.25%. Take `CSCCNC(=O)c1ccc2nc(Cc3ccccc3F)oc2c1`: the inhibition is 3.93%.

With `CC(C)CNC(=O)OCc1cn(Cc2ccc(F)cc2)nn1`, the inhibition was -6.07%. For `Cc1ccc(-n2c(C)cc(/C=C(\C#N)C(=O)NCC3CCCO3)c2C)cc1` (centres undefined), the inhibition was -0.82%.

In the case of `Cc1ccccc1CN1C[C@@H]2C[C@@H](c3ccc4nsnc4c3)N3CCC[C@@]23C1=O`, the inhibition was 1.62%. Take `S=c1[nH]nc(CSCc2ccc(Cl)cc2Cl)n1-c1ccccc1`: the inhibition was 21.5% (active). Consider `COc1ccc(C2CC=C(C(=O)O)C(c3ccccc3F)N2S(=O)(=O)c2ccc(C)cc2)cc1OC` (centres undefined), for which the inhibition is -1.02%. The same measure for `Cc1ccc(SC(CC(=O)c2ccc(C(C)(C)C)cc2)C(=O)O)cc1` (centres undefined): 75.6% (active).

Regarding `C=C(C)C#CC(Cc1ccccc1)NCC1CC1` (centres undefined), the inhibition was 7.99%. As for `O=C(Nc1ccccc1)c1nnsc1S(=O)(=O)c1ccc(Cl)cc1`, the inhibition was 89.9% (active).

On to `COCC1CCN(C(=O)c2ccc3oc(Cc4ccccc4)nc3c2)C1` (centres undefined), for which the inhibition is -0.25%. `O=C(NN1C(=O)C2C3C=CC(O3)C2C1=O)c1ccccc1` (centres undefined): the inhibition was -3.32%. In the case of `Fc1ccc(COc2ccc(-c3nnco3)cc2)cc1`, the inhibition is 2.4%.
